In PubChem BioAssay AID995 (National Center for Advancing Translational Sciences (NCATS), 2007):
The whole screen tested about 72,000 compounds, of which about 710 (0.99%) were called active. Not shown: some 7% with an inconclusive outcome. This is one part of a sample in which actives are shown more often than they occur. Unmarked numbers belong to inactive results. Calls follow the shape of the dose curve; as a rule, active = well fitted inhibition curve with a large enough effect; inconclusive = small, poorly fitted or top-dose-only effect; inactive = no such curve, though single readings can be large or run the other way.

experiment: qHTS Assay for Inhibitors of the ERK Signaling Pathway using a Homogeneous Screening Assay; conditions: HEK293-V1b, vasopressin-stimulated pERK AlphaScreen; series mostly up to 57.5 µM; activity, negative = inhibition: at the top concentration; also: nearly all actives have a fitted effect of over 55% in size
Text: qHTS Assay for Inhibitors of the ERK Signaling Pathway using a Homogeneous Screening Assay; also: nearly all actives have a fitted effect of over 55% in size
NIH Chemical Genomics Center [NCGC]
NIH Molecular Libraries Screening Centers Network [MLSCN]
Assay Submitter (PI): Dr. Wei Zheng, NCGC/NIH
The Ras/extracellular-signal-regulated kinase (ERK) mitogen activated protein (MAP) kinase signaling pathway (ERK1/2 cascade) plays is a key role in transmitting signals from the cell surface to the nucleus (Nishida and Gotoh 1993; Chang and Karin, 2001). The cascade is initiated by the small G-protein Ras, which recruits Raf […], where activation occurs. Alternatively, this pathway can be activated by elevating intracellular cAMP.
Activation of the ERK pathway is essential in increased cell division and cell survival. Sustained and constitutive activation of the ERK pathway, however, has been linked to uncontrolled cell proliferation, increased cell survival, and tumor progression. Thus, the ERK has been as an attractive target for cancer chemotherapy in the past few years (Sebolt-Leopold and Herrera, 2004). Given its physiological and pathological importance, assessment of ERK phosphorylation has been broadly performed in both basic research and drug discovery. Most assays for the measurement of ERK phosphorylation use the antibody-based detection methods, such as western blot and ELISA. These assays require multiple reagent additions with cell wash steps and are not suitable for high throughout screening.
The current cell-based ERK phosphorylation assay was performed using AlphaScreen platform. AlphaScreen is a two bead-based proximity-dependent chemical energy transfer luminescent assay platform. The assay reagents (ERK SureFire(TM) kit) were supplied from TGR BioSciences (Australia). In the presence of specific antibodies, phosphorylated ERK will bring "donor" and "acceptor" beads to a proximity range (<200 nm), and subsequently lead a chemical luminescent reaction upon exciting donor beads with 680 nm laser. To exclude the assay-related false positives, we used a biotinylated rabbit IgG to perform counter-screen. The biotinylated antibody mimics the phosphorylated ERK1/2 for bringing streptavidin coated beads and protein-A coated beads to a proximity range for the AlphaScreen detection.
NCGC Assay Protocol Summary:
HEK293 cells stably expressing type-1 vasopressin receptor (V1b) were maintained in DMEM medium (Invitrogen, Carlsbad, CA) at 37C under a humidified atmosphere containing 5% CO2 and 95% air. The medium contained 10% FBS, 2 mM L-glutamine, non-essential amino acid, pyruvate and 50 U/ml penicillin and 50 ug/ml streptomycin (Invitrogen). The aliquots of frozen cells were stored at -135C and used for the compound screening. All compounds were screened as titrations from 0.6 nM to 46 uM final concentration. Vasopressin was used to stimulate the ERK phosphorylation pathway. The ERK phosphorylation in cells was determined using an AlphaScreen assay kit provided by PerkinElmer. Data were normalized to the controls for basal activity (DMSO only) and 100% activation (25 nM vasopressin). AC50 values were determined from concentration-response data modeled with the standard Hill equation.
(1) Seed 4 ul/well of resuspended frozen HEK293 cells containing 2000 cells in white 1536-well plates for overnight with 1% FBS at 37C under a humidified atmosphere containing 5% CO2 and 95% air.
(2) Add 23 nL compounds in DMSO solution. The final titration was 0.6 nM to 46 uM.
(3) Incubate at 37C for 30 min.
(4) Dispense 0.5uL vasopressin (25 nM in final)
(5) Incubate at 37C for 5 min.
(6) Dispense 0.5uL of 1:2 diluted 5x lysis buffer.
(7) Incubate at 37C for 10 min.
(8) Dispense 1.5uL of mixture of activation buffer and reaction buffer with AlphaScreen beads (streptavidin donor beads and protein-A acceptor beads, 10 ng/well for each).
(9) Incubate at room temperature for 5 hr.
(10) Detect the assay plate in an EnVision plate reader (PerkinElmer) using the AlphaScreen detection mode.
[…]
% is scaled to controls: 0 for no effect and ±100 for the full control effect; potency is read from the fitted curve at half-maximal effect.

Point of comparison: `C=C1C([C@@]2(C)C(OC(C)=O)CC(=O)O[C@@](C)(COC(C)=O)C2CC(=O)OC)C(OC=O)C(OC(=O)C(O)C(C)CC)[C@]2(C)C(c3ccoc3)CC(=O)C12O` (stereo not given in full), “activity, negative = inhibition” value 22.9%. Against it:
- CC(=O)OCC(=O)C1CCC2C3CCC4=CC(=O)CC[C@@]4(C)C3CC[C@]12C (stereo not given in full) — lower, -26.6%
- Cc1ccc(NC(=O)c2cccc(N(C)C)c2)cc1NC(=O)c1ccc(O)cc1 — lower, -23%
- CC1(C)OC2CO[C@]3(COS(N)(=O)=O)OC(C)(C)OC3C2O1 (stereo not given in full) — lower, 4.56%
- CC1(C)C=CC(=O)[C@]2(C)C1CC(=O)[C@]1(C)C2CC[C@@]2(C)C(c3ccoc3)OC(=O)C3OC321 (stereo not given in full) — lower, -1.1%
- COC(=O)[C@H]1C[C@@H]1[C@H](NC(=O)Oc1ccc(F)cc1)c1ccccc1 — lower, -2.42%
- O=C(c1cnccn1)N1CCC2(CCCN(Cc3ccccc3)C2)CC1 — lower, -10.5%
- COc1ccccc1OCCNCC(O)COc1cccc2[nH]c3ccccc3c12 (stereo not given) — lower, -2.44%
- O=C(OCC(COC(=O)c1ccccc1)(COC(=O)c1ccccc1)COC(=O)c1ccccc1)c1ccccc1 — higher, 34.7%
- COc1c(C(C)C)oc2cc3oc(=O)ccc3cc12 — higher, 29.4%
- COC(=O)[C@@]1(Cc2ccc(OC)cc2)[C@H]2c3cc(C(=O)N4CCCC4)n(Cc4ccc(OC(F)(F)F)cc4)c3C[C@H]2CN1C(=O)c1ccccc1 — lower, 3.07%
- CC(C)CO — lower, 7.21%
- Nc1nc2[nH]c(=O)c(=O)[nH]c2c(=O)[nH]1 — lower, -3.19%
- COC(=O)[C@@H]1C[C@@]2(O)[C@@H](O)[C@@H](O)[C@@H](O)C[C@H]2N1Cc1ccc(C)s1 — lower, -22.8%
- O=C(c1cc(C(F)(F)F)cc(C(F)(F)F)c1)N1CCC[C@@]2(CCN(c3ccccn3)C2)C1 — lower, -25.8%
- Cc1nc2cnc(N3CCNCC3)nc2n(CCc2ccccc2)c1=O — lower, -26.2%
- C/C=C(/C)C(=O)OC1Cc2c(ccc3ccc(=O)oc23)OC1(C)C (stereo not given) — lower, 4.83%
- Cc1c(S(=O)(=O)O)oc2c1C(=O)C(=O)c1c-2ccc2c1CCCC2(C)C — lower, -6.22%
- Cc1ccnc(SCCn2c(Br)nc3c2c(=O)[nH]c(=O)n3C)n1 — lower, -5.19%
- CCCCCn1c(SCCC(C)C)nc2c1c(=O)[nH]c(=O)n2C — lower, -28.8%
- CCC[C@@H]1C[C@@]1(CCC)C(NC(=O)c1ccc(-c2ccccc2)cc1)c1cccc(Cl)c1 (stereo not given in full) — lower, -2.63%
- CC1=C(C(=O)OCc2ccccc2)C(c2ccc(C(F)(F)F)cc2)NC(=O)N1CCCCCC(=O)O (stereo not given) — lower, 16.5%
- O=C(NCCCN1CCN(C2CCCCC2)CC1)Nc1ccccc1C(F)(F)F — lower, -2.46%
- Cc1ccccc1NC(=O)CNc1ccccc1N1CCCCC1 — lower, -6.19%
- CC(C)[C@H]1CC[C@@H](C)C[C@H]1O — lower, 18.6%

Point of comparison: `O=C(O)CS(=O)c1ccc2c3c(cccc13)C(=O)c1ccccc1-2` (stereo not given), activity, negative = inhibition 22.7% [at 11.5 µM]. Against it:
- C[C@@H]1/C=C\CC(=O)OC[C@H]2O[C@@H](C=C[C@@H]2O)[C@H](C)/C=C\CC(=O)OC[C@H]2O[C@H]1C=C[C@@H]2O — lower, 20.6% [at 11.5 µM]

With `COc1ccc(C[C@H](N)C(=O)N[C@@H]2[C@H](O)[C@H](n3cnc4c(N(C)C)ncnc43)O[C@@H]2CO)cc1` the “activity, negative = inhibition” value was 18.5% [at 25.7 µM].

With `Cn1c(=O)[nH]c(=O)c2c1nc(Br)n2CCCCSc1nc2ccccc2o1` the Potency was 31.6 µM (active).
In the case of `O=C(CN1CCN(C2CCCCC2)CC1)Nc1ccccc1N1CCCCC1`, the Potency was 25.1 µM (active).
